Source: the antibiotic and cytotoxicity screens of Wong et al. (2023)
Out of some 39,000 compounds screened, about 1,500 (3.8%) were called active. The list comes from a sample in which actives are over-represented; it also holds similar structures and randomly drawn compounds.

tested on: HSkMC (human skeletal muscle cells); test: cytotoxicity call (relative viability < 0.9); details: 10 µM

SMILES	cytotoxicity call
COc1ccc(S(=O)(=O)Nc2ccc3c(c2)C(=O)N([C@H](C)CO)C[C@H](C)[C@@H](CN(C)C(=O)NC2CCCCC2)OCCCC[C@H](C)O3)cc1	inactive
C[C@@H]1CN([C@H](C)CO)C(=O)c2cccc(NC(=O)Nc3ccccc3)c2O[C@H]1CN(C)Cc1ccc(C(F)(F)F)cc1	active
O=C(C[C@H]1CC[C@@H]2[C@H](COC[C@H](O)CN2S(=O)(=O)c2cccc(F)c2)O1)NCCCN1CCOCC1	inactive
C[C@@H]1CN([C@@H](C)CO)C(=O)c2cccc(NC(=O)Nc3ccccc3)c2O[C@@H]1CN(C)C(=O)Nc1cccc2ccccc12	active
Cc1noc(C)c1S(=O)(=O)N(C)C[C@@H]1Oc2ccc(NC(=O)Cn3cnnn3)cc2C(=O)N([C@@H](C)CO)C[C@@H]1C	inactive
COc1ccc(S(=O)(=O)N(C)C[C@H]2Oc3ccc(NC(=O)C4CC4)cc3CC(=O)N([C@H](C)CO)C[C@@H]2C)cc1	inactive
Cc1ccc(Oc2nnc(-c3cccs3)c3ccccc23)cc1	inactive
C[C@H](CO)N1C[C@H](C)[C@@H](CN(C)Cc2ccc(C(F)(F)F)cc2)OCCCC[C@H](C)Oc2ccc(NS(=O)(=O)c3ccc(Cl)cc3)cc2C1=O	active
COc1ccc(S(=O)(=O)Nc2ccc3c(c2)C(=O)N([C@@H](C)CO)C[C@H](C)[C@H](CN(C)S(=O)(=O)c2cn(C)cn2)OCCCC[C@@H](C)O3)cc1	inactive
COc1ccc(CCN(C)CCCOc2ccc(S(=O)(=O)c3[nH]c4ccccc4c3C(C)C)cc2)cc1OC	active
CN[C@H]1CC[C@@H](c2ccc(Cl)c(Cl)c2)c2ccccc21	inactive
Cn1c(CN)nc2ccccc2c1=O	inactive
C[C@@H]1CN([C@@H](C)CO)S(=O)(=O)c2ccc(C#CC3CCCC3)cc2O[C@H]1CN(C)C(=O)Cc1ccncc1	inactive
CC(C)C(=O)Nc1ccc([N+](=O)[O-])c(C(F)(F)F)c1	inactive
CC(C)NC(=O)N(C)C[C@@H]1OCCCC[C@@H](C)Oc2ccc(NC(=O)C3CCCCC3)cc2C(=O)N([C@@H](C)CO)C[C@@H]1C	inactive
C[C@@H]1CCCCO[C@@H](CN(C)C(=O)C2CCCCC2)[C@@H](C)CN([C@H](C)CO)C(=O)c2cc(NC(=O)Nc3cccc4ccccc34)ccc2O1	inactive
COCC#Cc1ccc2c(c1)O[C@H](CN(C)S(=O)(=O)c1cccc(F)c1)[C@H](C)CN([C@H](C)CO)S2(=O)=O	inactive
C=CC[C@H](CC(=O)N(CCO)Cc1ccccc1)C(=O)N[C@H](COC(=O)[C@H](CC=C)NC(=O)OCC1c2ccccc2-c2ccccc21)C(C)(C)C	inactive
COc1ccc(S(=O)(=O)Nc2ccc3c(c2)C(=O)N([C@H](C)CO)C[C@H](C)[C@H](CN(C)Cc2ccc(C(=O)Nc4ccccc4N)cc2)OCCCC[C@@H](C)O3)cc1	inactive

SMILES	cytotoxicity call
CC(=O)N(C)C[C@H]1Oc2cc(C#CCN(C)C)ccc2S(=O)(=O)N([C@H](C)CO)C[C@H]1C	inactive
C[C@@H]1CCCCO[C@H](CN(C)C(=O)Nc2cccc3ccccc23)[C@@H](C)CN([C@@H](C)CO)C(=O)c2cc(NC(=O)Nc3ccc(C(F)(F)F)cc3)ccc2O1	inactive
Cc1ccc(S(=O)(=O)Nc2ccc3c(c2)C(=O)N([C@H](C)CO)C[C@@H](C)[C@@H](CN(C)Cc2ccc(Oc4ccccc4)cc2)O3)cc1	active
CO[C@H]1O[C@H](CO)[C@@H](OC(=O)Nc2ccc(Oc3ccccc3)cc2)[C@H](OC(=O)Nc2ccccc2)[C@H]1OC(=O)Nc1ccccc1	inactive
C[C@@H]1CN([C@H](C)CO)C(=O)Cc2cc(NS(C)(=O)=O)ccc2O[C@H]1CN(C)Cc1ccc(C(F)(F)F)cc1	inactive
COc1ccc2c3c([nH]c2c1)[C@@H](CO)N(CC1CCCC1)C[C@]13CCN(CC1)C(=O)Nc1cccc(c1)F	inactive
Cc1ccc(S(=O)(=O)N(C)C[C@@H]2Oc3ccc(NS(=O)(=O)c4cccs4)cc3CC(=O)N([C@@H](C)CO)C[C@H]2C)cc1	inactive
COc1ccc(CN(C)C[C@H]2Oc3c(NC(=O)c4ccc(-c5nccs5)cc4)cccc3C(=O)N([C@@H](C)CO)C[C@@H]2C)cc1	inactive
C[C@@H]1CCCCO[C@H](CN(C)C(=O)Nc2ccc(C(F)(F)F)cc2)[C@@H](C)CN([C@@H](C)CO)C(=O)c2cc(NS(=O)(=O)c3ccc(Cl)cc3)ccc2O1	active
C[C@H](CO)N1C[C@H](C)[C@H](CN(C)Cc2ccc(Oc3ccccc3)cc2)Oc2ccc(NC(=O)c3ccncc3)cc2C1=O	inactive
COc1ccccc1CN(C)C[C@@H]1OCc2ccccc2-c2c(n(C)c3ccccc23)C(=O)N([C@H](C)CO)C[C@H]1C	inactive
O=c1cc(-c2ccccc2)[nH]c(=O)[nH]1	inactive
C[C@H]1CCCCO[C@@H](CN(C)C(=O)Nc2cccc3ccccc23)[C@@H](C)CN([C@@H](C)CO)C(=O)c2cc(NC(=O)C3CCCCC3)ccc2O1	inactive
Nc1nc(=O)c2[nH]c(=O)cnc2[nH]1	inactive
C[C@@H]1CCCCO[C@H](CN(C)CC2CC2)[C@H](C)CN([C@H](C)CO)C(=O)c2cc(NC(=O)Nc3ccc(C(F)(F)F)cc3)ccc2O1	active
Cc1noc(C)c1S(=O)(=O)Nc1ccc2c(c1)C(=O)N([C@H](C)CO)C[C@H](C)[C@@H](CN(C)S(C)(=O)=O)OCCCC[C@H](C)O2	inactive
COc1cccc(NC(=O)N2C[C@@H](O)COC[C@@H]3O[C@@H](CC(=O)NCc4ccccc4F)CC[C@H]32)c1	inactive
CC(C)NC(=O)Nc1ccc2c(c1)CC(=O)N([C@H](C)CO)C[C@H](C)[C@H](CN(C)S(=O)(=O)c1cn(C)cn1)O2	inactive
Cc1cccc(Oc2ccc(NC(=O)C3CCC(C)CC3)cc2)c1 (stereo not drawn)	inactive
